Experimental data as given in article PMC7862700, “An all-to-all approach to the identification of sequence-specific readers for epigenetic DNA modifications on cytosine”.

Target: T1, ELK1 (Homo sapiens, UniProt P19419 1-428)
T1 sequence: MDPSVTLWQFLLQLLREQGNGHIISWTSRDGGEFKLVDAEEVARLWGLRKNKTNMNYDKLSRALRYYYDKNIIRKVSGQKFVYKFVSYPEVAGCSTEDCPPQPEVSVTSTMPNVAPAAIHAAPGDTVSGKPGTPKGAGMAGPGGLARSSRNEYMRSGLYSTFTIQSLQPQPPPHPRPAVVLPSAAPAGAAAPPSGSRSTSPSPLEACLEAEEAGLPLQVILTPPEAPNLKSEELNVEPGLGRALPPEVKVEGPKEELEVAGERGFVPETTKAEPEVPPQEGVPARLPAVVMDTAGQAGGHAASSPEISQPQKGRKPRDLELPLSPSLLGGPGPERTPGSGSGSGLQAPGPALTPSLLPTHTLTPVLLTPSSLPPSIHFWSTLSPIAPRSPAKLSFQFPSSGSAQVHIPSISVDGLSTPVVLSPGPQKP
Assay: DAPPL (digital affinity profiling via proximity ligation, sequencing); 10 mM Tris-HCl pH 7.5, 50 mM NaCl, 1 mM DTT, 4% glycerol, room temperature, 30 min; GST-TFs on glutathione beads, 16-mer random dsDNA library, 0.1% formaldehyde crosslink after washing; high values mean tight binding
Details: protein: recombinant; tags: N-terminal GST; dsDNA, one strand shown
How it was run: (§1)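 GST fusions of human transcription factors were expressed in yeast and captured with glutathione beads. Once given DNA barcodes and pooled alongside a tag-only sample, they were incubated for 30 min at room temperature with 200 nmole of a random double-stranded 16-mer DNA library in Tris/NaCl/DTT/glycerol buffer, then washed, crosslinked (0.1% formaldehyde), proximity-ligated, PCR-amplified and sequenced on an Illumina NextSeq500. The binding signal of each hexamer is its read frequency for a factor divided by its frequency for the tag-only sample.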

Sequence	binding signal
CCACCA	1.04 fold enrichment (6-mer frequency, TF over GST control)
GCCACA	1.02 fold enrichment (6-mer frequency, TF over GST control)
GACCAA	1.05 fold enrichment (6-mer frequency, TF over GST control)
GATCCG	1.01 fold enrichment (6-mer frequency, TF over GST control)
AGATGT	1 fold enrichment (6-mer frequency, TF over GST control)
GGCAGC	1.02 fold enrichment (6-mer frequency, TF over GST control)
GTTGCC	1.01 fold enrichment (6-mer frequency, TF over GST control)
ATAACG	1.04 fold enrichment (6-mer frequency, TF over GST control)
GATTGA	1.01 fold enrichment (6-mer frequency, TF over GST control)
AGGTAA	1.03 fold enrichment (6-mer frequency, TF over GST control)

Target: T2, GABPA (Homo sapiens, UniProt Q06546 1-454)
T2 sequence: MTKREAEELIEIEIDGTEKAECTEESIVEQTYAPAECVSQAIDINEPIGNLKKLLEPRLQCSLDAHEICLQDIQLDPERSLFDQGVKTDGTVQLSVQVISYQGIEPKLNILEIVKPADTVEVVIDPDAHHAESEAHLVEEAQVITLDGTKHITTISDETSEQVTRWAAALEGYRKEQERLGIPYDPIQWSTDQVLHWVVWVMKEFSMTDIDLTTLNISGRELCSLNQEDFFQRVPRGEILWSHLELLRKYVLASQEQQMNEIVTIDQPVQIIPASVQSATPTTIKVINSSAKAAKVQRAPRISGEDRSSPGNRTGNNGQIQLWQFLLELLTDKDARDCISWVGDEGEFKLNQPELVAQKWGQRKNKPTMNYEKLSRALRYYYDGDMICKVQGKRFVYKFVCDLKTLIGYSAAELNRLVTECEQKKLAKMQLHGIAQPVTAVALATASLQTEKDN
Assay: as above
Details: protein: recombinant; tags: N-terminal GST; dsDNA, one strand shown
How it was run: as §1

Sequence	binding signal
GTGCAA	1.02 fold enrichment (6-mer frequency, TF over GST control)
GACCAA	1.04 fold enrichment (6-mer frequency, TF over GST control)
AGATGT	1.01 fold enrichment (6-mer frequency, TF over GST control)
ATAACG	1 fold enrichment (6-mer frequency, TF over GST control)
CAAGCC	1.03 fold enrichment (6-mer frequency, TF over GST control)
AGGTAA	1.02 fold enrichment (6-mer frequency, TF over GST control)

Target: T3, ERG (Homo sapiens, UniProt P11308 1-479)
T3 sequence: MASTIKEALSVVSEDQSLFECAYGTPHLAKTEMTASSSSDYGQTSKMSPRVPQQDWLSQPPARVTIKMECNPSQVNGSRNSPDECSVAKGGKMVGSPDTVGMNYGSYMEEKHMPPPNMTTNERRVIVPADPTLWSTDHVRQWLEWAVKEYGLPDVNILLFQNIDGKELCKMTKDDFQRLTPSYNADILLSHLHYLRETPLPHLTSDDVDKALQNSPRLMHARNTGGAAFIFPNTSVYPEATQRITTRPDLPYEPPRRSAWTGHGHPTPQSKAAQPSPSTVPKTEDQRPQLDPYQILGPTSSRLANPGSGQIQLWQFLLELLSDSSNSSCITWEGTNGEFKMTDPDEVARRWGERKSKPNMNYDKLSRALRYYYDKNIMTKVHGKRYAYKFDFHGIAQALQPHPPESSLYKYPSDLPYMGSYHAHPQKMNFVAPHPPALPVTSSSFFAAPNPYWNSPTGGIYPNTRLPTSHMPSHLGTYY
Assay: as above
Details: protein: recombinant; tags: N-terminal GST; dsDNA, one strand shown
How it was run: as §1

Sequence	binding signal
GTCATT	1.03 fold enrichment (6-mer frequency, TF over GST control)
GATCCG	1.04 fold enrichment (6-mer frequency, TF over GST control)
ACGCGT	1 fold enrichment (6-mer frequency, TF over GST control)

Target: ELF1 (Homo sapiens, UniProt P32519 1-619)
Sequence (P32519 whole entry): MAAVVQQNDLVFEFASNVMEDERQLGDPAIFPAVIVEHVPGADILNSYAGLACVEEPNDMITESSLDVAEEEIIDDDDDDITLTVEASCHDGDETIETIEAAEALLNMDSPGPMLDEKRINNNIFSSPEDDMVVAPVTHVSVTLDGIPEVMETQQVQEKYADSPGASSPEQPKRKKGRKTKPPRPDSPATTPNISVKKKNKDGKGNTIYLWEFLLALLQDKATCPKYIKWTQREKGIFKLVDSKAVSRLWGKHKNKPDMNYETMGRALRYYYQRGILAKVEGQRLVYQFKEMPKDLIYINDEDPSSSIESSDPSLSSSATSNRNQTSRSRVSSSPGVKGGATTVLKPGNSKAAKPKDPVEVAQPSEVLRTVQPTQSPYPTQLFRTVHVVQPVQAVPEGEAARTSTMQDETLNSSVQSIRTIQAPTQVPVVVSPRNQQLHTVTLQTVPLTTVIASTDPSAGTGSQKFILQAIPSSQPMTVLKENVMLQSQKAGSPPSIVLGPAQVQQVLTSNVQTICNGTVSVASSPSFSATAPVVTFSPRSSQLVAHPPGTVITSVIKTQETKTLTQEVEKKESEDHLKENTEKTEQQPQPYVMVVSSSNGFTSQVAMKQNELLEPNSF
Assay: as above
Details: protein: recombinant; tags: N-terminal GST; dsDNA, one strand shown
How it was run: as §1

Sequence	binding signal
CCACCA	1.12 fold enrichment (6-mer frequency, TF over GST control)
GCCACA	1.01 fold enrichment (6-mer frequency, TF over GST control)
TCAGTA	1.01 fold enrichment (6-mer frequency, TF over GST control)
GACCAA	1.02 fold enrichment (6-mer frequency, TF over GST control)
GATACC	1.04 fold enrichment (6-mer frequency, TF over GST control)
ACACAG	1.05 fold enrichment (6-mer frequency, TF over GST control)
TCTGAG	1.01 fold enrichment (6-mer frequency, TF over GST control)
TGAACG	1.01 fold enrichment (6-mer frequency, TF over GST control)

Target: T4, EHF (Homo sapiens, UniProt Q9NZC4 1-300)
T4 sequence: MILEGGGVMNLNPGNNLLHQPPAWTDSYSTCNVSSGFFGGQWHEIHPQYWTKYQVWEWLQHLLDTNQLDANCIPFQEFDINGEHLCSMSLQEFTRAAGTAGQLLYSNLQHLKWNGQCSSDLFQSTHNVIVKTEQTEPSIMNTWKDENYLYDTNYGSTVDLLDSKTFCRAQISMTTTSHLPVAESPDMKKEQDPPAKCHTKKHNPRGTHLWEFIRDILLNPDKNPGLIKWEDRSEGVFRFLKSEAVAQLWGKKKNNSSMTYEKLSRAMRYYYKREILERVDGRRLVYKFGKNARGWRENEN
Assay: as above
Details: protein: recombinant; tags: N-terminal GST; dsDNA, one strand shown
How it was run: as §1

Sequence	binding signal
GGCTGC	1.02 fold enrichment (6-mer frequency, TF over GST control)
CCACCA	1.04 fold enrichment (6-mer frequency, TF over GST control)
GTGCAA	1 fold enrichment (6-mer frequency, TF over GST control)
GATACC	1 fold enrichment (6-mer frequency, TF over GST control)
TCTGAG	1.01 fold enrichment (6-mer frequency, TF over GST control)

Target: SPI1 (Homo sapiens, UniProt P17947 1-270)
Assay: as above
Details: protein: recombinant; tags: N-terminal GST; dsDNA, one strand shown
How it was run: as §1

Sequence	binding signal
GTGGTA	1.02 fold enrichment (6-mer frequency, TF over GST control)
GGCTGC	1.01 fold enrichment (6-mer frequency, TF over GST control)
GTGCAA	1.06 fold enrichment (6-mer frequency, TF over GST control)
ATAACG	1.01 fold enrichment (6-mer frequency, TF over GST control)

Target: SPIB (Homo sapiens, UniProt Q01892 1-262)
Sequence (Q01892 whole entry): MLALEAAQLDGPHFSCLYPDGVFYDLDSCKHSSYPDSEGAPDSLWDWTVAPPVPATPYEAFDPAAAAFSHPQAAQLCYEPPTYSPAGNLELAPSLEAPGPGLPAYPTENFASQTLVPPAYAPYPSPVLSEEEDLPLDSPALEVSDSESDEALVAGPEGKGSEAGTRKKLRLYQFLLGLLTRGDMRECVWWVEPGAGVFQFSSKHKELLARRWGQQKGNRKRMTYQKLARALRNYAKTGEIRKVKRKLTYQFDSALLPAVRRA
Assay: as above
Details: protein: recombinant; tags: N-terminal GST; dsDNA, one strand shown
How it was run: as §1

Sequence	binding signal
GTGGTA	1 fold enrichment (6-mer frequency, TF over GST control)
CCACCA	1.08 fold enrichment (6-mer frequency, TF over GST control)
GATCCG	1.05 fold enrichment (6-mer frequency, TF over GST control)
ACGCGT	1.04 fold enrichment (6-mer frequency, TF over GST control)
ATAACG	1.01 fold enrichment (6-mer frequency, TF over GST control)

Target: T5, ELK3 (Homo sapiens, UniProt P41970 1-407)
T5 sequence: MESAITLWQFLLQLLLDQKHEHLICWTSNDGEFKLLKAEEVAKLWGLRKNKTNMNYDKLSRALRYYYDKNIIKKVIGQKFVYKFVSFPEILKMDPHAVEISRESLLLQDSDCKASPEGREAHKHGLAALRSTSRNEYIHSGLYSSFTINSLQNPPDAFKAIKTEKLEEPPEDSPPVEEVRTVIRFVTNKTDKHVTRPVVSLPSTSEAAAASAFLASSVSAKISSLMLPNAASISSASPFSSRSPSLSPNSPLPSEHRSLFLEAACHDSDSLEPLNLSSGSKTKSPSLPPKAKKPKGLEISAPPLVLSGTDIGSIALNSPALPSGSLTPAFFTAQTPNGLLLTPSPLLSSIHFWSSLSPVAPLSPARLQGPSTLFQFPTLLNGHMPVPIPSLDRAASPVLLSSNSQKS
Assay: as above
Details: protein: recombinant; tags: N-terminal GST; dsDNA, one strand shown
How it was run: as §1

Sequence	binding signal
CAGTAT	1.03 fold enrichment (6-mer frequency, TF over GST control)
AAAGTC	1.08 fold enrichment (6-mer frequency, TF over GST control)
GCGTTA	1.09 fold enrichment (6-mer frequency, TF over GST control)
CCACCA	1.03 fold enrichment (6-mer frequency, TF over GST control)
CGGTCC	1.03 fold enrichment (6-mer frequency, TF over GST control)
TCTGAG	1.01 fold enrichment (6-mer frequency, TF over GST control)
GTTGCC	1 fold enrichment (6-mer frequency, TF over GST control)
TGAACG	1.06 fold enrichment (6-mer frequency, TF over GST control)
CAAGCC	1.06 fold enrichment (6-mer frequency, TF over GST control)
GCATAT	1.04 fold enrichment (6-mer frequency, TF over GST control)
